Pf Dd2 growth = blocks in vitro growth of P. falciparum Dd2. P. falciparum Dd2 growth, SYBR Green, 72 h. Potency, µM (series often up to 28.9 µM), inactives show top-dose activity, negative = inhibition, most hits filed as inhibitors. 4.3% of 120,000 active. AID 1347417; active = well fitted inhibition curve with a large enough effect;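 note: plate controls were DMSO vehicle for no effect and reference drug for full effect; nearly all actives have a fitted effect of over 65% in size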
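Infected erythrocytes (Dd2, 0.3% parasitemia, 2.5% hematocrit final) are added to compound in RPMI-1640/Albumax II medium, grown 72 h at 37C in low oxygen, then lysed with saponin/Triton-X containing SYBR Green and read by fluorescence.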
* = called active by the depositor; i = inactive; [ ] = another dose, or the depositor's remark. Many of the other results were omitted from the sample, so hits are more common in it than they were. Potency is the fitted concentration of half-maximal effect.

SMILES | Pf Dd2 growth
O=[S+]1([O-])NC2(CCN(Cc3ccc(C(F)(F)F)cc3)C2)CNc2ccccc21 (centres undefined) | i
COc1cccc(-c2n[nH]c3c2CC(=O)N(Cc2ccccc2F)C3)c1OC | i
O=C(N[C@H]1CCN2C(=O)c3ccc(Cl)cc3NC(=O)[C@H]12)C1CCCC1 | -25%[44.1 µM]
FC(F)(F)c1cc(Nc2cnc3ccc(N4CCOCC4)nn23)ccc1Cl | -17%[44.1 µM]
C=C[C@H]1CN2CC[C@H]1C[C@@H]2CNC(=O)c1ccc(N(C)C)cc1 | -5%[44.1 µM]
COc1ccc(C(=O)N2CCCCCCNC(=O)[C@@H]3CCC[C@@H]32)cn1 | 15%
O=C(NC1CCCCC1)c1ccc(CSc2nc3cccnc3n2Cc2ccc(F)cc2)cc1 | 20%[5.79 µM]
CN(CC1CCOCC1)S(=O)(=O)c1ccccc1 | 15%
O=C(O)C1CCCN(Cc2ccccc2OCCCN2CCOCC2)C1 (centres undefined) | -1%
O=C1NC2(CCN(C(=O)c3ccc4c(c3)OCO4)C2)OCc2ccccc21 (centres undefined) | -1%
O=C(Cc1ccc2c(c1)OCO2)N(Cc1ccncc1)Cc1cccc(OCCc2ccc(F)cc2)c1 | 11µM*
N#Cc1ccccc1CN1CCCC(C(=O)NCc2ccccc2)CCNC(=O)CC1 (centres undefined) | i
CC1(CNc2ccccc2)COc2ccc(C(=O)NCCc3cnc[nH]3)cc2N1 (centres undefined) | i
O=C(NCc1ccco1)c1ccc(Cn2c(SCc3ccccc3)nc3cccnc32)cc1 | -18%
Cc1ccccc1C(=O)NC1CCCN(c2cc(-c3ccccc3)[nH]n2)C1 (centres undefined) | i
O=C(CN1CCNCC1)NCc1nc(-c2cccc(F)c2)c(-c2ccccn2)[nH]1 | -16%
CCOC(=O)c1c(C)sc(-c2c(-c3cc(C)ccc3C)[nH]c3c2c(=O)[nH]c(=O)n3C)c1O | -6%
O=C(Cn1ccn2nc(-c3ccccc3)c(CO)c2c1=O)N1CCN(c2ccccc2F)CC1 | -1%
O=C(Nc1ccccc1F)N1CC2CCC(C1)N2Cc1ccc(-c2ccsc2)cc1 | -4%
O=C(NC1CCN(Cc2ccccc2)CC1)C1CCc2ncc(-c3ccsc3)n2C1 (centres undefined) | 8.9µM*
COCC(=O)N1CCC2(CC1)C(=O)Nc1cc(Oc3ccccc3)c(OC)cc12 | i
CNc1cc(C2CC(NS(=O)(=O)c3ccc(Cl)s3)C2)nc(N)n1 (centres undefined) | 7.9µM*
Cn1cc([C@@H](NC(=O)c2ccc3c(c2)OCC(=O)N3)C2CC(O)C2)cn1 (some centres undefined) | 0%
O=C(NC1CC1)C1CCC(=O)N(CCCc2ccccc2)C1 (centres undefined) | -11%
CCn1nccc1C(=O)N1CCC(Oc2ccccc2)C1 (centres undefined) | i
SMILES | Pf Dd2 growth
Cc1ccc(NC(=O)c2ccc3c(c2)N(S(C)(=O)=O)CC3)c(C)c1 | i
Cn1c(=O)oc2ccc(C(=O)N3CCn4nc(C(O)CO)cc4C3)cc21 (centres undefined) | -11%
Cc1oc(-c2ccccc2Cl)nc1CN1C(=O)CN=C(c2ccccc2)c2cc(Cl)ccc21 | -12%
CCN1CCN(c2cc(C)c3cc(NC(=O)/C=C/c4ccc(C)cc4)ccc3n2)CC1 | 1.1µM*
CCN1CCN(C(=O)C2CCCN(Cc3cccnc3)CCC(=O)NCC2)CC1 (centres undefined) | 9%
COCCN1CCN(C[C@@H]2C=C(C)[C@H](Cc3nnc(-c4cccnc4)o3)C[C@H]2C(C)C)CC1 | -16%
O=C(c1ccc(C2CCCNC2)cc1)N1CCC(Oc2cccc(F)c2)CC1 (centres undefined) | 13µM*
O=C(O)c1ccc(C2CCCN(C(=O)CCCn3cncn3)C2)cc1 (centres undefined) | 1%
COc1cccc(CNC(=O)c2ccc(Cn3c(SCc4ccccc4)nc4cccnc43)cc2)c1 | 10µM*
CN1CCC(N2CCN(C(=O)C3CCOCC3)CC2)C1=O (centres undefined) | -2%
Cc1ccc(CNC(=O)c2c(Nc3c(C)cccc3C)sc(C(=O)c3ccccc3)c2N)cc1 | -4%
O=C1NCCCCCN(C(=O)c2ccco2)[C@H]2CCC[C@@H]12 | 3%
COc1ccc(CCNC(=O)c2cc(=O)c3cc(C)cc(C)c3o2)cc1OC | 7%
COCCN1C(=O)c2ccccc2C(C(=O)Nc2ccc3[nH]ccc3c2)C12CCCC2 (centres undefined) | 11µM*
COc1ccc(CCNC(=O)c2c(C)noc2-c2ccc3c(c2)OCO3)cc1OC | -13%
COCCNC(=O)[C@@H]1CCC[C@@H](NC(=O)c2cc(C)on2)CN(C)C(=O)C1 | 2%[44.1 µM]
COc1cc(F)ccc1-c1cc(-c2ccc(=O)[nH]c2)c2cncn2c1 | i
Cc1nc(-c2c3n(c(=O)n(CC(=O)Nc4ccc(F)c(Cl)c4)c2=O)CCCC3)no1 | -17%
COc1ccc(NC(=O)C(NC(=O)/C=C\c2ccc3c(c2)OCO3)c2ccccc2)cc1 (centres undefined) | 10µM*
COCC(=O)N1CCCC(c2noc(COc3ccccc3)n2)C1 (centres undefined) | i
COc1cc2c(cc1OCc1ccccc1)NC(=O)C21CCN(Cc2ccccc2)CC1 | -4%[44.1 µM]
CCC(c1cccs1)N1C(=O)[C@H]2CN(S(=O)(=O)c3cc(F)ccc3F)C[C@H]2C1=O (some centres undefined) | i
CCOCCCn1c(=N)c(C(=O)NC2CCCC2)cc2c(=O)n3cccc(C)c3nc21 | 2.2µM*
O=C(Nc1nc2ccc(F)cc2s1)c1nc(S(=O)(=O)Cc2ccccc2F)ncc1Cl | 77%
O=C(Nc1ccccc1)[C@H]1CN2CCC1C[C@@H]2Cn1cc(C2(O)CCCCC2)nn1 (some centres undefined) | i
SMILES | Pf Dd2 growth
COc1ccc(N2CCN(C3CCCN(CC(N)=O)C3)CC2)cc1 (centres undefined) | -13%
CC1(C)CN(C(=O)c2coc(COc3ccc4c(c3)OCO4)n2)CCO1 | -5%
COCCn1cc(CN2CCN(Cc3ccccc3F)CC2)ccc1=O | 22%
C1CCC(c2noc(COCC3CC3)n2)NC1 (centres undefined) | -4%
COc1ccc(NC(C)=O)cc1NC(=O)Cn1nc2c(cc1=O)CCCC2 | -9%
Cc1cc(F)ccc1OC1CN(Cc2cccnc2)C1 | 6.3µM*
CC(C)(C)C(=O)NC1CCN(c2cn[nH]c(=O)c2)CC1 | -6%
COc1ccc(-c2nc3c(c(=O)[nH]2)CCN(C(=O)CSc2ccccc2)C3)cc1 | 4.5µM*
c1cc(-c2cc(-c3cn[nH]c3)cn3cncc23)ccn1 | i
O=C(Cc1ccc(F)cc1)N1CC(c2nnc(-c3ccncc3)o2)C2(CCOCC2)C1 (centres undefined) | 3%
CCN1CC(CN(C)Cc2nc(Cc3cccc(F)c3)no2)CC1=O (centres undefined) | 3%
Cc1nc2ccc(S(=O)(=O)NCC(=O)Nc3ccc(C)c(Cl)c3)cc2s1 | i
CC1(C)CN(Cc2nnc(-c3cccc(F)c3)o2)CC[C@]1(C)O | -20%
O=S(=O)(NCCn1cc(-c2cncnc2)nn1)c1ccc(Cl)cc1 | 6%
O=C(NC1CCCc2c1[nH]c1ccc(F)cc21)c1ccc(Br)o1 (centres undefined) | -15%
O=C(CN1CCOC(c2ccc(F)cc2)C1)NCc1ccccn1 (centres undefined) | -1%
COCCc1noc([C@@H]2CC(F)(F)CN2C(=O)Cc2ccncc2)n1 | 26%
COc1ccc(C2(c3nc(C4CC(=O)N(C5CCCCC5)C4)no3)CC2)cc1 (centres undefined) | 11µM*
CC(=O)c1sccc1-c1cc(NCc2ccccn2)nc2[nH]ccc12 | -28%
CNC(=O)NC[C@H]1CCN(Cc2ccc(C#N)cc2)C[C@H]1N(C)C | 30%

Screens: PubChem BioAssay, National Center for Advancing Translational Sciences (NCATS)
